Screening data (PubChem)
An excerpt weighted towards active compounds, which were near 19% of everything screened.
TDP1 cell noCPT = qHTS for Inhibitors of human tyrosyl-DNA phosphodiesterase 1 (TDP1): qHTS in cells in absence of CPT; DT40 Tdp1-/- hTDP1 cells, no CPT, ATP luminescence, 48 h; AID 686978, 2013; hit rate 15% among 420,000; Potency, µM (top dose mostly 46.2 µM), for inactives: at the top dose activity change, negative = growth inhibition, hits mostly inhibitors; note: potency is the fitted concentration of half-maximal effect; nearly all actives have a fitted effect of over 55% in size
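Luminescent ATP content (CellTiter-Glo) served as the growth readout. Knockout chicken DT40 cells expressing human TDP1 were exposed to compounds without camptothecin for a minimum 48 hr at 37 °C.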
HT1080 IDH1KD tx = toxicity to HT-1080 IDH1 knockdown cells (counter line) | HT-1080 IDH1 knockdown viability, ATP luminescence, 48 h | Potency, µM (highest dose often 46.1 µM), without a hit: at the highest dose activity, negative = toxicity, usual class: cytotoxic | hit rate 2% among 360,000 | AID 686971;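 note: potency is the fitted concentration of half-maximal effect; 0% = DMSO wells and -100% = cell-free medium wells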
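IDH1KD HT-1080 cells, 750/well, RPMI + 5% FBS; compound pinned after 2 h settling; 48 h, 37 °C; CellTiter-Glo luminescence; % activity normalised to DMSO and no-cell wells; curves fitted, classed by r2 and efficacy.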
TDP1 cell CPT = DT40-hTDP1 cell growth loss with CPT; chicken DT40 Tdp1-/-;hTDP1 cells + 20 nM CPT, ATP luminescence, 48 h; Potency, µM (doses to about 46.2 µM), inactives show at the highest dose activity change, negative = growth inhibition, hits mostly inhibitors; hit rate 12% among 420,000; AID 686979; note: potency is the fitted concentration of half-maximal effect; nearly all actives have a fitted effect of over 55% in size
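Chicken DT40 Tdp1-/- cells complemented with human TDP1, 400 cells/well, exposed to compounds plus 20 nM camptothecin for at least 48 h at 37 C; viability read as ATP content by CellTiter-Glo luminescence.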
HT1080-NT tox = kills 2HG-producing HT-1080-NT fibrosarcoma cells. AID 686970. HT-1080-NT fibrosarcoma viability, CellTiter-Glo ATP luminescence, 48 h. hit rate 1.6% among 360,000. Potency, µM (doses to about 46.1 µM), inactives show top-dose activity, negative = less viability, most hits filed as cytotoxic;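 note: NT is the 2HG producing partner of a matched IDH1 knockdown line; potency is the fitted concentration of half-maximal effect; 0% = DMSO-treated cells and -100% = media-only wells without cells; nearly all actives have a fitted effect of over 55% in size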
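Toxicity toward the 2HG-producing NT line was scored as %Activity, normalised to DMSO and no-cell wells, from CellTiter-Glo luminescence after 48 hours' treatment.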
IL1B secr inh = inflammasome signaling inhibition, IL-1 beta readout | AID 743279 | hit rate 4.7% among 360,000 | activity change, % at 57.5 µM | THP-1 LPS/ATP IL-1B secretion, AlphaLISA, 16 h; hits give low values; in the data active = activity change below about -50%; inconclusive = mostly about -30% to -49%
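THP-1 cells pretreated 1 hr with compounds (up to 57.5 uM final), then stimulated with LPS (250 ng/mL final) plus ATP (1.25 mM final); secreted IL-1B measured by AlphaLISA after 16 hr, decreased signal indicating inhibition.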
* marks the source's active call; other numbers are inactive results; i = inactive; ? = inconclusive; . = no result shown; ! = not active in a repeat; [ ] = remark or other dose. Unless noted, calls come from the whole dose curve; as a rule, active = well fitted curve in the direction sought with a large enough effect; inconclusive = small, poorly fitted or top-dose-only effect, or another doubt; inactive = no such curve, though single readings can be large; an effect the other way counts as inactive or inconclusive. Unless noted, % is set by controls: 0 for no effect and ±100 for the full control effect.

SMILES | TDP1 cell noCPT | HT1080 IDH1KD tx | TDP1 cell CPT | HT1080-NT tox | IL1B secr inh
Fc1ccc(-c2nnc(SCc3cccnc3)o2)cc1 | -16.4% | 16.8% | -5.2% | 17.6% | 32.0
Cc1ccnc(NC(=O)CNC(=O)C23CC4CC(CC(C4)C2)C3)c1 | 1.1% | 5.6% | -2.6% | 1.0% | 2.6
COc1ccc(N2CCN(C(=O)NC(=O)c3ccc(Cl)cc3)CC2)cc1 | 21.7% | -21.4% | ? | -16.5% | -9.5
COc1cccc(C2CC(c3ccc(Br)cc3)=NN2C(=O)c2ccncc2)c1OC (centres undefined) | ? | 18.4µM* | ? | 18.4µM* | -50.3*
Cc1ccc(S(=O)(=O)NCc2ccc(C(=O)N3CCN(c4ccccc4)CC3)cc2)cc1 | ? | ? | ? | -11.5% | -22.6
CC(O)(COc1ccccc1)c1ccc2c(c1)CN(C/C=C/c1ccco1)CCO2 (centres undefined) | ? | . | -10.9%[9.04 µM] | . | .
CC(=O)Oc1ccc(-c2cccc(C(=O)OCC(=O)N(C)c3ccccc3)c2)cc1 | 23.1µM* | 11.2% | ? | 2.5% | 0.0
COc1ccc(NC(=O)CSCc2cc(=O)c3cc(Cl)ccc3[nH]2)cc1 | -29.0% | . | 0.6% | . | .
Cc1cc2c(c(-c3cnccn3)c1)OC(CNC(=O)c1ccccc1C(F)(F)F)C2 (centres undefined) | -10.0% | . | -2.7% | . | .
FC(F)(F)Oc1ccc(Nc2nc(N3CCOCC3)nc(N3CCOCC3)n2)cc1 | 16.4µM* | 7.8% | 18.4µM* | 27.6% | -4.8
COc1ccc(C(=O)CC(=O)C(=O)Nc2cc(OC)ccc2OC)cc1 | ? | 22.2% | -1.7% | 3.9% | 18.3
C=CCN(CC=C)S(=O)(=O)c1ccc(C(=O)Nc2nnc(COC)o2)cc1 | 16.4µM* | ? | ? | -20.9% | 0.0
O=C(NCc1cccs1)c1ccc(CSc2nc3ccncc3n2Cc2ccccc2)cc1 | 18.4µM* | . | ? | . | .
CCOC(=O)c1c(N/N=C/c2cccnc2)n[nH]c1C | 13µM* | ? | 13µM* | ? | -16.5
CCC(=O)N1CCCc2cc(S(=O)(=O)N3CCC(C(=O)NC4CCCCC4)CC3)ccc21 | -19.6% | . | -2.6% | . | .
CSCC[C@H](NC(=O)N1CCn2c1nc1ccccc12)C(=O)NCc1ccco1 | 3.6% | -0.3% | ? | -1.1% | ?
O=S(=O)(c1cccc(S(=O)(=O)N2CCCC2)c1)c1cccc(S(=O)(=O)N2CCCC2)c1 | ? | -1.3% | 13µM* | 9.2% | -20.7
CC(NC(=O)c1cc2c(=O)n(C)c3ccccc3c2n1C)c1ccc2c(c1)OCCO2 (centres undefined) | 13µM* | 7.5% | 29.1µM* | 14.5% | 13.0
Cc1cccc(Cn2c(CNC(=O)c3ccccc3)nc3ccccc32)c1 | ? | . | -22.6% | . | .
COc1ccc(-c2ccc3c(c2)S(=O)(=O)c2cccc(C(=O)NC4CCCCC4)c2C3=O)cc1OC | 23.1µM* | 11.6% | 14.6µM* | 18.3% | 16.0
Cc1ccccc1OCC(=O)OCc1cc(=O)n2nc(C3CC3)sc2n1 | -8.9% | . | -15.2% | . | .
COc1ccccc1Nc1nn2c(=O)c3ccc(C(=O)N4CCCCC4)cc3nc2s1 | 16.4µM* | 9.3% | 13µM* | -0.5% | -20.5
CCOC(=O)c1c(C)[nH]c(C)c1S(=O)(=O)N1CCC(C(=O)Nc2ccc(C)cn2)CC1 | 3.6% | . | 18.4% | . | .
CC1(C)CC(C(=O)N2CCOc3ccc(CN4CCC(Oc5cccnc5)CC4)cc3C2)CCO1 (centres undefined) | -23.0% | . | ? | . | .
CC(C)OC(=O)C1OC1(C)c1ccccc1 (centres undefined) | 5.6% | 17.6% | 22.9% | 5.4% | 1.8
SMILES | TDP1 cell noCPT | HT1080 IDH1KD tx | TDP1 cell CPT | HT1080-NT tox | IL1B secr inh
CCCCCCCN1CCC(=O)N([C@H](CO)Cc2ccccc2)CC1 | 12.6µM* | -3.6% | 20.6µM* | -7.1% | -10.0
COc1ccc(NC(=O)/C(C#N)=C\C=C\c2ccco2)cc1 | 2.91µM* | 20.6µM* | 8.2µM* | ? | -22.1
CCOCCCNC(=O)/C(C#N)=C/c1cc(OC)c(O)c([N+](=O)[O-])c1 | 2.91µM* | 4.61µM* | 3.66µM* | 6.51µM* | 0.0
COc1cccc(OCC(O)CN2CCc3ccccc3C2)c1 (centres undefined) | -26.2% | -4.1% | ? | -2.5% | 0.0
Cn1cc(S(=O)(=O)N2CCCC(C(=O)O)C2)cn1 (centres undefined) | -1.8% | -13.4% | ? | 7.5% | 21.8
O=c1[nH]c(SCc2ccccc2)nc2c1sc1ccccc12 | -4.8% | -16.4% | 5.6% | -1.1% | 23.4
CCCC(CCC)c1nnc(NC(=O)c2ccco2)s1 | -24.6% | -20.8% | ? | -19.8% | -15.4
CCOCCCNC(=O)c1c[nH]c2ccc(S(=O)(=O)Nc3cccc(Cl)c3C)cc2c1=O | -27.3% | . | 3.7% | . | .
CC(=O)c1cccc(NC(=O)c2ccc(Cl)c(S(=O)(=O)N3CCOCC3)c2)c1 | 0.461µM* | . | ? | . | .
CC1(C)N=c2ccc([N+](=O)[O-])c(N)c2=[N+]1[O-] | 20.6µM* | -25.0% | 14.6µM* | ? | 78.0
O=C(NCc1ccccc1)C1c2ccccc2OCC(=O)N1Cc1ccccc1 (centres undefined) | 11.6µM* | ? | ? | -87.3% | -15.5
CSc1cccc(CNC(=O)C2CCC(=O)N(CCCN3CCCC3=O)C2)c1 (centres undefined) | 13.6% | 1.7% | -5.7% | 11.5% | i
CCOC(=O)C1(C)C=C(Nc2cccc(C)c2)C(=O)N1c1ccccc1 (centres undefined) | 18.4µM* | . | ? | . | .
C[C@H](CO)N1C[C@H](C)[C@@H](CN(C)C)Oc2c(NS(=O)(=O)c3ccc(F)cc3)cccc2C1=O | -20.7% | 11.8% | -3.6% | 13.0% | 13.9
CCCCC(=O)Nc1cccc(-c2csc(-c3ccccc3)n2)c1 | ? | ? | ? | -22.2% | -79.1*
CCN(Cc1ccncc1)C(=O)c1cc(COc2c(C)cccc2C)on1 | ? | -0.6% | 11.6µM* | -6.9% | ?
C/C(=N/NS(=O)(=O)c1ccc(Cl)cc1)c1ccncc1 | 11.4% | 2.6% | ? | 1.1% | -1.1
C[C@@H]1OC(C2CCCCC2)N(C)[C@H]2C[C@H]3c4[nH]c5ccccc5c4CCN3C[C@@H]12 (some centres undefined) | ? | -12.4% | 20.6µM* | -8.1% | -10.9
O=C(Nc1ccc(Br)cc1)c1cccc(N2C(=O)C3C4C=CC(C4)C3C2=O)c1 (centres undefined) | ? | -7.2% | 23.1µM* | -7.8% | -22.6
Cc1oc(C(C)(C)C)cc1C(=O)N1CCN(C(c2ccccc2)c2ccccc2)CC1 | ? | ? | ? | ? | -68.5*
Cc1ccc(-n2ncc(C(=O)Nc3ccc4c(c3)OCO4)c2C2CCN(C(=O)OC(C)(C)C)CC2)c(C)c1 | 29.1µM* | . | ? | . | .
Cn1nnnc1SC(C(=O)Nc1cccc(C(F)(F)F)c1)c1ccccc1 (centres undefined) | -17.0% | -15.7% | -19.1% | -6.8% | -72.1*
O=C(CCl)N(C/C=C/c1ccccc1)c1ccc2c(c1)OCCO2 | 6.51µM* | ? | 3.66µM* | 10.3µM* | -114.6*
CCc1ccc(NC(=O)CSC2=Nc3ccccc3C3=NC(CC(=O)NCc4ccc5c(c4)OCO5)C(=O)N23)cc1 (centres undefined) | 23.1µM* | . | ? | . | .
